Assay results as given in PubChem BioAssay AID1456 (Vanderbilt High Throughput Screening Facility, 2008).
About 4,100 (2.2%) of roughly 190,000 compounds were called active. This is one part of a sample in which actives are shown more often than they occur. Values without a mark were called inactive.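 Rule for the calls: active = thallium flux slope and its plate-corrected score both differing from the plate sample mean at a set confidence after two filtering rounds, in either direction; inactive = the rest.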

Target: Solute carrier family 12 member 5 (Homo sapiens) (UniProt Q9H2X9)
Sequence (Q9H2X9 whole entry, looked up): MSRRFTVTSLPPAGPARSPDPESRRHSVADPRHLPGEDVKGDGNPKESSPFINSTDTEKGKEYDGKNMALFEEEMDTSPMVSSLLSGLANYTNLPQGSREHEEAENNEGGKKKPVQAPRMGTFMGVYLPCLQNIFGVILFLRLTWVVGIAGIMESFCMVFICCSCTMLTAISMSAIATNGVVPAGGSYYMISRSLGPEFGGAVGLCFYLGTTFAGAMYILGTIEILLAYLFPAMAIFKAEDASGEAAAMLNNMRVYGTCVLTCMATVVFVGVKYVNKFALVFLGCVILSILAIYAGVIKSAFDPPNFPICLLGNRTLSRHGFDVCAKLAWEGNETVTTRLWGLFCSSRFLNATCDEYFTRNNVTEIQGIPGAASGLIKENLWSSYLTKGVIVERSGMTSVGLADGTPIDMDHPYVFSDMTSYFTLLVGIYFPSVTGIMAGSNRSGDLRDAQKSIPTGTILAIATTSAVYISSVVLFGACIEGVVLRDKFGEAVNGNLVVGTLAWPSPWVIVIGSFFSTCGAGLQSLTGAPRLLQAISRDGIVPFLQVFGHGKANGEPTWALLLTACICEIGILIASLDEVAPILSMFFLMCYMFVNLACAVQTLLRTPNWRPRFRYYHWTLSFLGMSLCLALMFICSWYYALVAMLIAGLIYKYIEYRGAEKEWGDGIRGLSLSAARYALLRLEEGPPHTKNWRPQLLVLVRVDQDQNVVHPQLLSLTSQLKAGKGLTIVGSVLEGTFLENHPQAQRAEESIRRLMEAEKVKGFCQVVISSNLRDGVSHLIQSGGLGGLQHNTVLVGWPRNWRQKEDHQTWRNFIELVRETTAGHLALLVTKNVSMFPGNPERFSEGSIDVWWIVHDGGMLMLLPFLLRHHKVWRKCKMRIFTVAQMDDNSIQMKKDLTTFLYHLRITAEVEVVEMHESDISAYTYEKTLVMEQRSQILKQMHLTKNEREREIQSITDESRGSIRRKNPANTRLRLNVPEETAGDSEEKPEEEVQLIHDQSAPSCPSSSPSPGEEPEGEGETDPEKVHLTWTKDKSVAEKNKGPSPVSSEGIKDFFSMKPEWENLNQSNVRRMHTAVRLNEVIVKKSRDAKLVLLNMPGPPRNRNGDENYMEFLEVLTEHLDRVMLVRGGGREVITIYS
Assay: modulation of human KCC2 ion transport – cell-based, HEK293 KCC2, FluoZin-2 fluorescence, MLSMR, primary screen (AID 1456);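 note: slope of fluorescence scaled to starting intensity during 10 to 20 s after thallium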
Details: KCC2 cells, thallium flux FluoZin-2 fluorescence; at 10 µM

Compound	B-score of Tl+ flux slope (higher = more flux/activation; lower = inhibition)
CC(=O)N/C(=C\c1ccc(F)cc1)C(=O)NC(Cc1ccccc1)C(=O)O (centres undefined)	0.0184
CCc1ccc(-n2c(SCc3cc(=O)n4cc(Br)ccc4n3)nc3[nH]ncc3c2=O)cc1	-1.01
COC(=O)c1cccc(NS(C)(=O)=O)c1	0.136
CC1CCCC(C)N1CCCNC(=O)c1cc2c(=O)n(C)c3ccccc3c2n1C (centres undefined)	-1.27
CCCCN(C)Cc1c(C)[nH]c2ccc(Cl)cc2c1=O	-0.235
Cc1ccc(NCc2n[nH]c(=S)n2-c2ccccc2)cc1Cl	20.1 (active)
COc1cccc(-n2c(=S)[nH]c3c(oc4ccccc43)c2=O)c1	-2.03
Cc1ccc(-c2noc(CN3CCN(Cc4ccccc4)CC3)n2)cc1	-2.45 (active)
COc1ccccc1N1CCN(C(=O)CSc2nnc(-c3ccoc3C)o2)CC1	-1.44
O=[N+]([O-])/C=C1\CCCCCN1	0.62
Fc1ccc(COc2ccc(-c3nnco3)cc2)cc1	-1.14
COC(=O)C1=C(C)NC(=O)/C1=C/c1ccc(CNS(=O)(=O)c2ccc(C)cc2)o1	-0.17
CC(C)Oc1ccc(Cc2n[nH]c(=S)n2Cc2ccccc2)cc1Cl	0.809
CCOC(=O)CSc1nc(C)c(Oc2ccc(Cl)cc2Cl)c(=O)[nH]1	-0.98
COc1ccc(/C=C/C(=O)c2ccc(OC)cc2O)cc1	-1.21
O=C(Nc1nnc(-c2ccco2)o1)c1ccc(S(=O)(=O)N2CCOCC2)cc1	-0.75
CN1CCC(=NNC(=O)CN(c2cccc(Cl)c2)S(C)(=O)=O)CC1	0.643
Cn1c(C(=O)NCCc2ccsc2)cc2c(=O)n(C)c3ccccc3c21	-3.14 (active)
O=C(c1ccc(F)cc1)N1CCC(n2nnc3ccccc32)CC1	1.38
COc1ccc(-n2c(C)csc2=S)cc1	0.0167
O=C(Nc1nncs1)c1ccccc1NS(=O)(=O)c1cccs1	-1.71
Cc1nn(-c2ccccc2)c2sc(C(=O)N(Cc3ccco3)C(C)C(=O)NC(C)(C)C)cc12 (centres undefined)	8.53 (active)

Compound	B-score of Tl+ flux slope (higher = more flux/activation; lower = inhibition)
CN(Cc1nc(-c2cnccn2)no1)Cc1n[nH]c2c1CCCCC2	-2.53
CC(Nc1nc(N2CCOCC2)nc2ccccc12)c1ccccc1 (centres undefined)	-0.0767
COc1cccc(NC(=O)C(Sc2nnnn2C)c2ccccc2)c1 (centres undefined)	-0.113
Cc1ccc(N(C(=O)c2sc(C)nc2C)C(C(=O)NC(C)(C)C)c2ccncc2)cc1 (centres undefined)	0.0067
C=CCn1c(-c2ccc3[nH]c(C)c(C)c3c2)n[nH]c1=S	-0.00959
N#Cc1c2c(c(-c3ccccc3)[nH]c1=O)CCCC2	-0.0377
Cc1cc(NC(=O)OC(C)C)ccc1-c1ccc(NC(=O)OC(C)C)cc1C	-0.761
Nc1ncc(-c2cc3ccccc3oc2=O)s1	-0.488
COc1ccc(CNC(=O)CCn2cccc2)cc1	7.58 (active)
C=CCNC(=S)N1CCc2[nH]c3ccccc3c2C1	-0.783
Cc1ccc(/C=N/NC(=S)NC2CCCCC2)o1	13.3 (active)
O=C(CCn1nnc2ccccc2c1=O)N[C@@H](Cc1c[nH]c2ccccc12)C(=O)O	0.807
CCCCC(CC)CNC(=O)C(=O)C1C(=O)Nc2ccccc21 (centres undefined)	8.5 (active)
NS(=O)(=O)c1ccc(NC(=S)NC(=O)c2cccnc2)cc1	1.98 (active)
CCOC(=O)C(C)n1cnc2sc(C)c(C)c2c1=O (centres undefined)	0.498
CCOC(=O)c1cc2cc(-c3c(C(=O)OCC)oc4cc(O)cc(O)c4c3=O)ccc2o1	-1.36
O=C(NC(=S)Nc1cccc2c(O)cccc12)c1cccc(Br)c1	1.46
O=C(NC(=S)N1CCN(Cc2ccccc2)CC1)c1ccccc1	26.6 (active)
Cc1nnc(SCC(=O)N2CCc3ccccc32)n1-c1ccccc1	0.58
Cc1cccc(C(=O)NC(=S)N2CCN(c3ccc([N+](=O)[O-])cc3)CC2)c1	1.26
CCN(CC)S(=O)(=O)c1cccc(C(=O)Nc2ccccc2)c1	0.179
CCC(C)Cn1c(O)cc2nn(-c3nc4ccccc4s3)c(=O)c-2c1C (centres undefined)	5.85 (active)

Compound	B-score of Tl+ flux slope (higher = more flux/activation; lower = inhibition)
COc1cc([N+](=O)[O-])ccc1NC(=S)N1CCN(c2ccccn2)CC1	-1.11
CCc1nc(NCCO)c(C#N)c2c1CCCC2	-0.68
O=C(Oc1c(-c2ccco2)oc2ccccc2c1=O)c1cccnc1	40.4 (active)
O=c1c2ccccc2nc2n1C1(CCCCC1)Cc1ccccc1-2	-0.241
COc1cc2nc(Cl)nc(NCCO)c2cc1OC	0.407
COC(=O)c1ccccc1N=Nc1c(C)[nH][nH]c1=O	0.855
COCCCNC(=S)NC(=O)c1ccccc1	1.23
CCCCNC(=O)c1ccc(-n2c(=S)[nH]c3ccccc3c2=O)cc1	1.81
O=C(Nc1cccnc1)c1cc([N+](=O)[O-])ccc1Cl	-0.0312
CCn1c(Cc2cccs2)nnc1SCC(=O)c1ccc(C)cc1	-1.23
CC(=O)NNc1cc(=O)c2c(=O)n(C)c(=O)n(C)c2[nH]1	6.19 (active)
C=CCNC(=S)NNC(=O)c1cc(Cl)ccc1OC	-0.352
CCOc1ccc(NC(=O)CN(C)CC(=O)NC(C)c2ccccc2)cc1OCC (centres undefined)	-0.692
Cc1cc(C)cc(NC(=O)Cn2cnc3c(nnn3Cc3ccc(F)cc3)c2=O)c1	0.19
COc1ccc(NC(=O)c2cn(-c3ccccc3)nc2SC)cc1	-1.58
Cn1c(SCC(=O)N2CCOCC2)nnc1-c1ccc2ncccc2c1	-0.0283
Cc1ccc(OC(=O)c2cc3ccccc3o2)cc1	0.278
CC(=O)Nc1cccc(C(=O)Nc2nc(C)cs2)c1	-0.0712
CCOc1ccc(NC(=S)N2CCCCCC2)cc1	-0.294
CC(C)(C)c1ccc(CCC2OCC(CN3CCOCC3)O2)cc1 (centres undefined)	0.742
